# Pf growth 48h – inhibits P. falciparum growth in the first generation, 48 h; P. falciparum luciferase growth in erythrocytes, 48 h; Potency, µM (top dose mostly 28.7 µM), most hits filed as inhibitors; actives 5.9% (n = 310,000)
#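 A one-generation exposure of luciferase-tagged malaria parasites in RPMI 1640/Albumax erythrocyte culture, 37 C and 5% CO2. Inhibition is inferred from decreased luminescence after adding detection reagent.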
# NS1 inh – inhibitors of influenza NS1 protein function. Potency, µM (highest dose often 46.1 µM). actives 0.4% (n = 270,000). AID 2326; calls by dose curve; note: actives are rising curves; nearly all actives have a fitted effect of over 50% in size
#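 Recovery from NS1-induced slow growth read by OD600 in budding yeast switched to galactose assay medium (pH 6.0, -URA) at 1:100 dilution. Compound 23 nl per well; the matching strain lacking NS1 serves as control.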
# Pf growth 96h – inhibits malaria parasite growth, 96 h. Potency, µM (highest dose often 28.7 µM), hits mostly inhibitors. P. falciparum luciferase reporter growth, 96 h. actives 6.9% (n = 320,000)
#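 P. falciparum expressing integrated firefly luciferase, in erythrocytes at 2% hematocrit, 0.05% parasitemia, incubated with compounds 96 h at 37 C, 5% CO2. Growth inhibition read as loss of luminescence; two-generation exposure targets delayed-death apicoplast inhibitors.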
# Sm TGR block – inhibitors of Schistosoma mansoni thioredoxin glutathione reductase; Q962Y6; purified TGR, DTNB reduction, TNB absorbance 405 nm; Potency, µM (doses to about 114 µM), actives largely listed as inhibitors; actives 3% (n = 360,000); AID 485364; note: nearly all actives have a fitted effect of over 60% in size
#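 Kinetic colorimetric format: TGR-catalysed, NADPH-driven DTNB reduction monitored via TNB absorbance. Enzyme dispensed at 20 nM; compound exposure 15 min at room temperature before reaction start.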
# AMA1 RON2 block – disrupts binding of P. falciparum AMA1 to RON2; AlphaScreen AMA1-biotinylated RON2 peptide binding; Potency, µM (top dose mostly 58.2 µM), actives largely listed as inhibitors; actives 0.2% (n = 360,000); note: nearly all actives have a fitted effect of over 45% in size
#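 AMA1 (3D7) with his tag at 25 nM final met compounds first, then biotinylated RON2 peptide at 25 nM; detection used donor plus acceptor beads, 10 µg/mL apiece, read by AlphaScreen after 30 min at room temperature.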
# Hits are given with their value; 0 = inactive; ? = inconclusive; - = no result given; [ ] = another dose, or the depositor's remark. A selection: hits, their analogues and other compounds. The true share with any hit is near 11%. Unless noted, calls come from the whole dose curve; as a rule, active = well fitted curve in the direction sought with a large enough effect; inconclusive = small, poorly fitted or top-dose-only effect, or another doubt; inactive = no such curve, though single readings can be large; an effect the other way counts as inactive or inconclusive.
SMILES,Pf growth 48h,NS1 inh,Pf growth 96h,Sm TGR block,AMA1 RON2 block
CCc1n[nH]c(=S)n1/N=C/c1ccc(N(C)c2ccccc2)cc1,10µM,-,?,0,0
O=C(OCc1ccc([N+](=O)[O-])cc1)c1cc(S(=O)(=O)N2CCCCC2)ccc1N1CCOCC1,?,-,10.4µM,?,0
C=C(C)COc1ccc(-c2n[nH]c(C)c2-c2ccc(Br)cc2)c(O)c1,?,0,?,0,0
CCN(CC)c1cccc(OCC(=O)N2c3ccccc3CC2C)c1 (stereo unspecified),9.3µM,-,?,0,0
COc1cc(C(=O)NC(=S)Nc2ccc(Cc3ccncc3)cc2)cc(OC)c1OC,10µM,0,0,?,0
CCOC(=O)c1cc(C)n(CCc2cnc[nH]2)c1C,13µM,0,?,0,0
C#CCNC(=O)C1=C[C@H](c2ccc(C(F)(F)F)cc2)C[C@H](OCc2ccc(CO)cc2)O1,?,0,?,40µM,0
COc1ccc(CCNC(=S)Nc2cccc(C)c2)cc1,0,0,0,0,0
O=C(CSc1nc2cc(Cl)ccc2s1)NCC1CCCO1 (stereo unspecified),-,-,-,-,0
O=C(CN1CCCCCCC1)Nc1ccc(Cl)cc1Cl,0,-,0,0,0
O=C(NCC1CCCO1)c1nn2c(C(F)(F)F)cc(-c3cc(Br)cs3)nc2c1Br (stereo unspecified),0,0,0,0,0
Cc1ccc2c(CN3CCN(C(=O)c4ccco4)CC3)cc(=O)oc2c1C,?,-,?,45µM,0
CCOc1ccc(CCNC(=O)CCc2nnc3ccc(N4CCOCC4)nn23)cc1OCC,0,0,13µM,0,0
COc1ccc(C2/C=C\CN(S(=O)(=O)/C=C/c3ccccc3)[C@H](Cc3ccccc3)C(=O)N2Cc2ccc(F)cc2)cc1 (stereo partly specified),?,0,?,22µM,0
Clc1ccc(-c2c[n+](Cc3ccc(Cl)cc3Cl)c3n2CCCCC3)cc1,1.65µM,0,0.165µM,0,0
O=C(/C=C/c1ccco1)NCc1ccccn1,0,0,0,3.55µM,0
CNC(=O)c1ccccc1NC(=O)c1cccc(S(=O)(=O)N2CCCCC2)c1,?,-,2.9µM,0,0
CSCc1ccc(C(=O)OCc2nc3ccccc3s2)o1,-,-,-,-,0
O=C(/C=C/c1cccs1)NCc1ccc2c(c1)OCO2,0,0,0,0,0
COc1ccccc1NC(=O)CN1CCN(CC(=O)Nc2cc(C)ccc2OC)CC1,?,0,0,0,0
O=C(NCCCN1CCCC1)c1ccc2c(c1)N(Cc1ccccc1F)C(=O)c1ccccc1S2=O (stereo unspecified),?,0,0,0,0
COc1ccc(OCC(O)Cn2c(NCCO)nc3c2c(=O)n(C)c(=O)n3C)cc1 (stereo unspecified),-,-,-,0,-
CC(C)Nc1nc(-c2cccnc2)nc(-c2ccc(Cl)cc2)c1C#N,0[0.00184 µM],0,2.3µM,0,0
CCOC(=O)c1c(C)[nH]c(N=Nc2ccc(C)cc2)c1C,0,0,-,0,0
Cc1ccc(-c2nc(CS(=O)(=O)CC(=O)NC3CC3)c(C)o2)cc1,0,0,0,31.6µM,0
SMILES,Pf growth 48h,NS1 inh,Pf growth 96h,Sm TGR block,AMA1 RON2 block
Cc1cc(C)cc(-n2c(SC(C)C(=O)NCc3ccc4c(c3)OCO4)nc3ccccc3c2=O)c1 (stereo unspecified),13µM,0,0,0,0
COC(=O)c1cc(S(=O)(=O)N2CCN(Cc3ccccc3)CC2)c[nH]1,0,0,0,0,0
CC(C)(/C=N/O)N(O)C=C1C=CC(=O)C=C1,0,0,0,0,0
O=c1[nH]c(/C(Cl)=C/c2c(F)cccc2Cl)nc2cc(Cl)ccc12,0,0,0,0,0
COc1ccc(-c2cn(-c3ccc(OC)cc3)c3[n+]2-c2ccccc2CC3)cc1,1.2µM,0,0.41µM,0,0
O=C(c1cc([N+](=O)[O-])ccc1Cl)N1c2ccccc2Sc2ccccc21,7.4µM,0,2.1µM,0,0
O=C(N/N=C/c1ccc(O)c([N+](=O)[O-])c1)c1ccncc1,0,0,0,0,0
CCOc1cc(Cn2c(-c3ccc(O)c(OCC)c3)nc3ccccc32)ccc1O,-,-,-,0,-
Cn1cccc1/C=C1\CCc2ccccc2C1=O,0,-,0,0,14µM
CC(=O)NC12CC3CC(C1)CC(C(=O)N(C)CC(=O)Nc1ccc(F)c(F)c1F)(C3)C2,0,-,?,0,0
CCN(CC)c1ccc(NC(=O)CN2CCN(CC(=O)Nc3ccc(F)cc3)CC2)cc1,?,0,2.6µM,0,0
O=C(NCc1ccc2c(c1)CCN2C(=O)c1ccccc1)c1ccco1,-,-,-,0,-
COc1ccc(C(c2c(NC(=O)c3ccco3)sc(C)c2C)N2CCOCC2)cc1 (stereo unspecified),?,-,0,0,0
CCCCSc1nc(CCC)cc(=O)[nH]1,0,0,0,0,0
Cc1ccc(C)c(N2CCN(C(=O)NCc3noc4ccccc34)CC2)c1,-,-,-,0,-
CCOC(=O)[C@H]1[C@H]2COc3ccc(OC)cc3[C@@H]2N2C(=O)CN(CCc3c[nH]c4ccccc34)C(=O)[C@@]12C,13.1µM,-,?,0,0
CCc1ccc(-c2nc(CSCC(=O)NCc3ccc(C)cc3)c(C)o2)cc1,-,-,-,0,-
COc1ccc(CSc2nnc3[nH]c(=O)cc(N)n23)cc1,0,-,0,0,0
CC(=O)c1ccc(NC(=O)C2CCN(c3nnc(C)c4c(C)n(-c5ccccc5)nc34)CC2)cc1,-,-,-,0,-
CN1CCN(C(=O)c2ccc3c(c2)N(Cc2ccc(Cl)cc2)C(=O)c2ccccc2S3=O)CC1 (stereo unspecified),10µM,0,0,0,0
O=C1CSCC(=O)N1Cc1ccc(Cl)c(Cl)c1,0,0,0,0,0
Cc1nn(Cc2ccccc2)c(Cl)c1C(=O)O,0,-,0,0,0
CCOc1ccc(OCCn2c(S(=O)(=O)O)nc3c(N)ncnc32)cc1,0,0,0,0,0
Cc1ccc(OC(=O)c2cc(C)nn2C(C)(C)C)cc1,0,0,0,0,0
CC(C)(C)c1cc(OC(=O)C2CCCC2)ccc1O,0,0,5.22µM,0,0
SMILES,Pf growth 48h,NS1 inh,Pf growth 96h,Sm TGR block,AMA1 RON2 block
Cc1onc(-c2ccccc2)c1C(=O)O/N=C(\N)c1ccc([N+](=O)[O-])o1,?,0,11.7µM,?,0
O=C1C=C(c2ccc(F)nc2)CCC1,-,-,-,-,0
CC1=C(C(N)=O)C(c2cccnc2)n2nc(-c3cccc(C)c3)nc2N1 (stereo unspecified),?,0,0,0,0
O=S1(=O)CCN(Cc2ccc(Cl)c(C(F)(F)F)c2)CC1,0,0,0,-,0
CCOC(=O)c1ccc(-c2ccc3[nH]c4ccccc4c(=O)c3c2)cc1F,?,0,5.2µM,?,0
CCOCCCNC(=O)C(c1ccccc1)N(Cc1cccs1)C(=O)c1ccc(NC(C)=O)cc1 (stereo unspecified),-,-,-,0,-
CCC(=O)Nc1ccccc1C(=O)OCc1cc(=O)n2cc(C)sc2n1,-,-,-,0,-
CCCC(O)(CCN(C)C)c1ccc(OC)cc1 (stereo unspecified),-,0,0,11µM,0
Clc1cccc(CN2CCc3c([nH]c4ccccc34)C2)c1Cl,1.9µM,0,?,?,0
COc1ccc(CCN(C)C2CCCN(S(=O)(=O)N(C)C)C2)cc1OC (stereo unspecified),-,-,-,-,0
COc1ccc(CNC(=O)c2ccc(Sc3ccc(Cl)cc3)c(NC(C)=O)c2)c(OC)c1,-,-,-,0,-
COc1ccc(OC)c(N/C(N)=N/c2nc(C)cc(C)n2)c1,0,0,0,0,0
COc1ccc(-n2cccc2/C=C/[N+](=O)[O-])cc1,?,0,3.29µM,25.1µM,0

# Compound activity as filed in PubChem.
